# Test results taken from the supplement of paper PMC3545927.
# The list shows a part of the results. The true hit rate is not given.
# Target: furin, P09958
# Test: furin cleavage Z-score vs untreated control; higher = more cleavage, active = 3.5 or more, inactive = 1 or less, 8 variable residues between constant flanks
# How it was run: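 In 50 mM HEPES pH 7.5 with CaCl2 and NaCl, purified furin was incubated with bead-anchored 8-mer peptide–cDNA fusions at 1:10 enzyme:substrate in 0.01 ml. Incubation times were 7.5, 15 and 30 min. DNA set free by cleavage was adapter-tagged by PCR and sequenced, with read counts taken as abundance. Log counts relative to furin-free reactions, after lowess adjustment and median absolute deviation scaling, form the cleavage Z-score.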
# Chain of furin, P09958 (P09958 whole entry): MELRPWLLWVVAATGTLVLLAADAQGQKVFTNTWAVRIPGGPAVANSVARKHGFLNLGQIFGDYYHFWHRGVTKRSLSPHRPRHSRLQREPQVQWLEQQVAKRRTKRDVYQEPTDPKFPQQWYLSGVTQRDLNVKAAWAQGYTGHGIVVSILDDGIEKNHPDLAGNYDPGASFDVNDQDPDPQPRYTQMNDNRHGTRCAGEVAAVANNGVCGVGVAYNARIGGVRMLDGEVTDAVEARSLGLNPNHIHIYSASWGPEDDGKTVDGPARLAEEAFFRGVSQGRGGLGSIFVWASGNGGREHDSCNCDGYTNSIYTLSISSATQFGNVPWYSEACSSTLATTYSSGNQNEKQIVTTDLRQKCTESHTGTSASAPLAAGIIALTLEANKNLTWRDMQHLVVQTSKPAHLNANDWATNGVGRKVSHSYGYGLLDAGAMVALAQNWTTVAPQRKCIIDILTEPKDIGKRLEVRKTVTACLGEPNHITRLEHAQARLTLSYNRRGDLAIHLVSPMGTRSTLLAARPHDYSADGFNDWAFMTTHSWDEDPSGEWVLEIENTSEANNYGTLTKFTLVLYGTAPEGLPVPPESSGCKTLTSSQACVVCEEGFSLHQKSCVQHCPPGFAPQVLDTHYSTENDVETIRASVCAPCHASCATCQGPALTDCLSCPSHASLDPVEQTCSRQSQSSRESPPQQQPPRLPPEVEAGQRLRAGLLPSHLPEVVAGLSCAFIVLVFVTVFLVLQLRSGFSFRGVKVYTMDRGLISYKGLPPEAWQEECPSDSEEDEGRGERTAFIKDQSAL
Sequence,furin cleavage Z-score (7.5 min),furin cleavage Z-score (15 min),furin cleavage Z-score (30 min)
CAITLPQDAVAGNASASA [HC898],-0.191 (inactive),-0.999 (inactive),-1.58 (inactive)
CAITAYAQQTAGNASASA [HC675],-0.902 (inactive),-0.292 (inactive),-0.928 (inactive)
CAGADTAACGAGNASASA [HC654],-0.934 (inactive),-0.244 (inactive),-0.368 (inactive)
CACGWAGWLLAGNASASA [HC206],0.181 (inactive),-0.831 (inactive),-0.0867 (inactive)
CAENTTPCSGAGNASASA [HC1981],-1.67 (inactive),0.267 (inactive),-0.382 (inactive)
CASAPSLKATAGNASASA [HC1264],-1.75 (inactive),-0.175 (inactive),-1.74 (inactive)
CAMEECSQQLAGNASASA [HC1762],1.29,0.207 (inactive),0.503 (inactive)
CAGARRAKRKAGNASASA [FS-1326],5.27 (active),5.92 (active),5.79 (active)
CAVCPRMKRKAGNASASA [FS-385],6.36 (active),7.19 (active),7.64 (active)
CAMAARMKRKAGNASASA [FS-1467],8.01 (active),8.75 (active),8.6 (active)
CAMEECSQHKAGNASASA [HC1774],-0.682 (inactive),0.0797 (inactive),-0.301 (inactive)
CAEVVSSTWVAGNASASA [HC135],0.7 (inactive),-1.48 (inactive),0.771 (inactive)
CAVFTGLTHIAGNASASA [HC941],-1.4 (inactive),0.134 (inactive),-1.78 (inactive)
CAQMVIIKLGAGNASASA [HC628],1.18,-0.535 (inactive),0.271 (inactive)
CAKKRRATRFAGNASASA [FS-450],1.73,3.42,4.38 (active)
CAKTNRKTRFAGNASASA [FS-345],1.94,3.24,4.81 (active)
CAILQRLKRIAGNASASA [FS-1346],3.62 (active),3.86 (active),6.79 (active)
CAQNERSYRIAGNASASA [FS-183],-0.223 (inactive),1.02,0.628 (inactive)
CANPQRFDRIAGNASASA [FS-1039],-0.635 (inactive),-0.196 (inactive),0.174 (inactive)
CAIFKRKKRIAGNASASA [FS-1212],3.24,3.6 (active),5.56 (active)
CAFLEVVTSTAGNASASA [HC2267],-1.17 (inactive),-0.113 (inactive),-1.92 (inactive)
CARAFTEAMTAGNASASA [HC1539],0.545 (inactive),-0.418 (inactive),0.0305 (inactive)
CAVAYYRGLDAGNASASA [HC868],0.403 (inactive),1.75,-1.15 (inactive)
CAAHWGVLAGAGNASASA [HC336],-1.27 (inactive),-1.2 (inactive),-0.699 (inactive)

Sequence,furin cleavage Z-score (7.5 min),furin cleavage Z-score (15 min),furin cleavage Z-score (30 min)
CAIYCRKKRIAGNASASA [FS-806],2.51,0.629 (inactive),4.48 (active)
CAEWLRKKRIAGNASASA [FS-418],0.96 (inactive),1.09,1.3
CASLHLKKRIAGNASASA [FS-625],-0.694 (inactive),-1.61 (inactive),0.811 (inactive)
CAKKRRKKRIAGNASASA [FS-936],3.69 (active),6.37 (active),7.05 (active)
CAIQSRRKKIAGNASASA [FS-443],0.424 (inactive),-0.328 (inactive),0.24 (inactive)
CAYREVPCHRAGNASASA [HC2429],1.27,-0.258 (inactive),-1.27 (inactive)
CACNDSLNTGAGNASASA [HC375],-1.58 (inactive),0.314 (inactive),-2.54 (inactive)
CAVVCCSMAYAGNASASA [HC2063],0.877 (inactive),1.72,0.58 (inactive)
CAKKIRGKRFAGNASASA [FS-672],6.75 (active),8.84 (active),7.44 (active)
CADRSRGKRFAGNASASA [FS-410],7.7 (active),10.3 (active),8.8 (active)
CATTPSSGSWAGNASASA [HC55],-0.371 (inactive),-0.739 (inactive),-0.54 (inactive)
CAVVCCSMSYAGNASASA [HC94],0.423 (inactive),0.141 (inactive),0.568 (inactive)
CADEVDGVDEAGNASASA [CS2],-0.934 (inactive),-0.925 (inactive),-0.54 (inactive)
CAPCTPLPAPAGNASASA [HC1195],-0.0603 (inactive),-1.7 (inactive),-1.53 (inactive)
CAFSSRDERSAGNASASA [FS-588],-0.242 (inactive),-1.07 (inactive),-1.76 (inactive)
CASAGHTVSGAGNASASA [HC356],-0.221 (inactive),-0.0745 (inactive),0.22 (inactive)
CADRSRRVRSAGNASASA [FS-1190],12.9 (active),12.1 (active),9.2 (active)
CASAGRHVRSAGNASASA [FS-1408],8 (active),10.8 (active),7.16 (active)
CALELRRVRSAGNASASA [FS-605],0.493 (inactive),1.94,2.52
CAHLKRRVRSAGNASASA [FS-793],11.8 (active),10.6 (active),9.61 (active)
CAHLKRDTEDAGNASASA [FS-2863],-0.885 (inactive),0.879 (inactive),-0.411 (inactive)
CAPLRRFWRSAGNASASA [FS-1602],-0.433 (inactive),-0.244 (inactive),0.194 (inactive)
CAPKSRIVRSAGNASASA [FS-369],14.9 (active),13.8 (active),11.4 (active)
